Assay results reported in PubChem BioAssay (NCI).
The panel holds about 79,000 compounds, 15% with a hit somewhere; the sample as a whole holds those more often. Activity calls are given as the source filed them. Rule as the data show it: active = growth inhibition above about 70%; inactive = the rest. *1 amine or outer side, *2 acyl side, *3 side chain or, on linkers, in order; H or OH if unused. Where a SMILES comes first, the peptide text is derived from it. Bridges are numbered along the chain shown (N, C = ends). Roman numbers before positions name the chains, in order. [ ]: non-standard residue; d: D form. Actinocin(9to1) = Cc1c2oc3c(C)ccc(C(=O)[*:1])c3nc-2c(C(=O)[*:2])c(N)c1=O; NMeF = CN[CH](Cc1ccccc1)C(=O)O; Sar = CNCC(=O)O

Experiments:
[1] = NCI Yeast Anticancer Drug Screen. Data for the rad50 strain (AID 155);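 also: 0% = growth of vehicle-only cultures of the same strain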; settings: S. cerevisiae rad50 strain growth inhibition; at 50.0 µM; hits give high values
Procedure, shortened: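 A DNA repair-deficient yeast mutant serves as the test organism; compound-induced growth inhibition is calculated against vehicle-treated cells.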

[2] = NCI Yeast Anticancer Drug Screen. Data for the mec2-1 strain (AID 157); settings: S. cerevisiae mec2-1 strain, at 50.0 µM, hits give high values
Procedure, shortened: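 Each compound was tested on mec2-1 yeast, a strain altered in DNA damage repair or cell cycle control. Growth inhibition is reported relative to vehicle.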

[3] = NCI Yeast Anticancer Drug Screen. Data for the sgs1 mgt1 strain (AID 161);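 also: 0% = growth of cultures given vehicle only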; settings: S. cerevisiae sgs1 mgt1 strain, at 50.0 µM, hits give high values
Procedure, shortened: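 Mutant yeast exposed to compound; growth scored against vehicle-only wells.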

[4] = NCI Yeast Anticancer Drug Screen. Data for the cln2 rad14 strain (AID 165);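 also: 0% = growth equal to vehicle treated cultures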; settings: S. cerevisiae cln2 rad14 strain, at 50.0 µM, hits give high values
Procedure, shortened: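 Test compounds were added to cln2 rad14 yeast cultures; inhibition of growth was then determined by comparison with vehicle treatment.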

[5] = NCI Yeast Anticancer Drug Screen. Data for the bub3 strain (AID 167); settings: S. cerevisiae bub3 mutant strain, at 50.0 µM, hits give high values
Procedure, shortened: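 Inhibition values come from growth of compound-treated mutant yeast normalised to vehicle-treated controls.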

[6] = NCI Yeast Anticancer Drug Screen. Data for the mlh1 rad18 strain (AID 175); settings: S. cerevisiae mlh1 rad18 strain growth inhibition; at 50.0 µM; hits give high values
Procedure, shortened: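 Inhibition values reflect reduced growth of mutant yeast versus vehicle-treated controls following compound exposure; the mutations affect DNA damage repair.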

SMILES | growth inhibition [1] | growth inhibition [2] | growth inhibition [3] | growth inhibition [4] | growth inhibition [5] | growth inhibition [6]
O=C(Nc1cccc(Cl)c1)OC1C=CCC1 (centres undefined) | 3.4% (inactive) | 1.75% (inactive) | 2.65% (inactive) | -20.1% (inactive) | -2.15% (inactive) | -15.5% (inactive)
CCC(C(N)C(=O)O)C(F)(F)F (centres undefined) | -19.4% (inactive) | -32.1% (inactive) | 1.4% (inactive) | 4.25% (inactive) | -22.1% (inactive) | -6.55% (inactive)
O=C(Cc1cc2ccccc2[nH]c1=O)Nc1ccccc1 | 9.55% (inactive) | -7.2% (inactive) | 6.75% (inactive) | -27% (inactive) | -2.2% (inactive) | -5.55% (inactive)
CN(C)CCCN=C(N)N | 1.25% (inactive) | -20.9% (inactive) | -23.9% (inactive) | 20.4% (inactive) | -57.5% (inactive) | -4.1% (inactive)
COc1nc(SC)nc2[nH]ccc12 | -1% (inactive) | 9.75% (inactive) | -4.2% (inactive) | -6.6% (inactive) | -6.35% (inactive) | -9.1% (inactive)
Cc1ccc(S(=O)(=O)Oc2ccc(N(CC(=O)O)S(=O)(=O)c3ccc(C)cc3)cc2)cc1 | 45.3% (inactive) | 9.8% (inactive) | 29.4% (inactive) | 11.8% (inactive) | -1.35% (inactive) | 17.5% (inactive)
CC1=CCC(C(C)(C)OCCCO)CC1 (centres undefined) | 15.8% (inactive) | 14% (inactive) | -17.6% (inactive) | 10.7% (inactive) | 4.4% (inactive) | 22% (inactive)
COc1ccccc1C(N)c1ccccc1 (centres undefined) | -13.1% (inactive) | -0.75% (inactive) | 15.9% (inactive) | 5.8% (inactive) | -0.7% (inactive) | 13.6% (inactive)
CN(C)C(=S)/N=c1\ss/c(=N\C(=S)N(C)C)n1-c1ccc2c(c1)OCO2 | -16.1% (inactive) | -4.1% (inactive) | -3.45% (inactive) | -1.45% (inactive) | -16.9% (inactive) | 1.7% (inactive)
CCOC(=N)CC(=O)Nc1ccccc1CC | 17.8% (inactive) | -0.05% (inactive) | 11.6% (inactive) | 4.05% (inactive) | 12.1% (inactive) | 20.9% (inactive)
Oc1ccc(N2CCOCC2)cc1 | 0.45% (inactive) | 16.8% (inactive) | 3.05% (inactive) | -32% (inactive) | 25.6% (inactive) | 8.5% (inactive)
COC(=O)C(=O)C1CSC2=C(CS(=O)(=O)c3ccccc32)C1=O (centres undefined) | -4.55% (inactive) | -9.5% (inactive) | -10.6% (inactive) | -2.15% (inactive) | -17.5% (inactive) | -2.1% (inactive)
Nc1c(Br)c(Cl)c(Br)c2c1-c1ccc(Cl)cc1C2 | -13.1% (inactive) | -4.8% (inactive) | -1.4% (inactive) | -19.9% (inactive) | 7.15% (inactive) | 5.05% (inactive)
CCN(CC)CCNc1cc2ccccc2c2sc3ccccc3c(=O)c12 | 98.5% (active) | 99.2% (active) | 97.6% (active) | 98.8% (active) | 98.2% (active) | 98.3% (active)
Nc1ccc(O)c(N=Nc2ccc(S(N)(=O)=O)cc2)c1 | 6% (inactive) | 0.1% (inactive) | 13.6% (inactive) | -1.1% (inactive) | 18.1% (inactive) | 10.1% (inactive)
Nc1ccc(Cl)c(Cl)c1Cl | 40.5% (inactive) | -6.2% (inactive) | 52% (inactive) | 31% (inactive) | 43.3% (inactive) | 35.7% (inactive)
NC(=O)CC[n+]1ccc(C(=O)O)cc1 | -21.8% (inactive) | -31.7% (inactive) | -6.1% (inactive) | 0.4% (inactive) | -25.1% (inactive) | -5.05% (inactive)
CN(C)c1ccc(/C=C(\C#N)C(=O)c2ccccc2)cc1 | -9.8% (inactive) | 8.25% (inactive) | 8.9% (inactive) | -7.15% (inactive) | 6.85% (inactive) | 22.9% (inactive)
CC(=O)/C(=C\c1ccc([N+](=O)[O-])o1)C(=O)CCN(C)C | 25.1% (inactive) | 38.4% (inactive) | 63% (inactive) | 22.9% (inactive) | 39.5% (inactive) | 84.8% (active)
C1CCSCCCCSCCCCSCCCCSC1 | 20.4% (inactive) | 18% (inactive) | 23.4% (inactive) | 6.5% (inactive) | 16.9% (inactive) | 35.8% (inactive)

SMILES | growth inhibition [1] | growth inhibition [2] | growth inhibition [3] | growth inhibition [4] | growth inhibition [5] | growth inhibition [6]
COc1cccc(OC)c1NC(=O)NCCCl | -8.3% (inactive) | 14.6% (inactive) | 2.25% (inactive) | 50.8% (inactive) | 0.15% (inactive) | 14.4% (inactive)
COC1OCC(O)C(O)C1OC (centres undefined) | -11% (inactive) | -13.4% (inactive) | -16.2% (inactive) | -25.1% (inactive) | -8.55% (inactive) | -19.1% (inactive)
O=C(CCc1cc(O)cc(O)c1)NCCc1cc(OCc2ccccc2)cc(OCc2ccccc2)c1 | 28.7% (inactive) | 24.7% (inactive) | 45% (inactive) | 33.2% (inactive) | 27.1% (inactive) | -42.6% (inactive)
CN(CC(=O)C(O)C(O)C(O)CO)c1ccccc1 (centres undefined) | -10.4% (inactive) | -8.75% (inactive) | -7.6% (inactive) | -16.1% (inactive) | -2.6% (inactive) | -9.7% (inactive)
CN1CCN(CN2C(=O)C3C4C=CC(C3C2=O)C2C(=O)N(CN3CCN(C)CC3)C(=O)C42)CC1 (centres undefined) | 18.1% (inactive) | 5.95% (inactive) | 13.5% (inactive) | -0.85% (inactive) | 14.6% (inactive) | 16.9% (inactive)
CCOC1OCCCC1C(OCC)C(C)C (centres undefined) | 39% (inactive) | 14.7% (inactive) | 19.4% (inactive) | 9.35% (inactive) | -0.7% (inactive) | 12.4% (inactive)
Cc1c2oc3c(C)ccc(C(=O)NC4C(=O)NC(C(C)C)C(=O)N5CCCC5C(=O)N(C)CC(=O)N(C)C(Cc5ccccc5)C(=O)OC4C)c3nc-2c(C(=O)NC2C(=O)NC(C(C)C)C(=O)N3CCCC3C(=O)N(C)CC(=O)N(C)C(Cc3ccccc3)C(=O)OC2C)c(N)c1=O (centres undefined) (I: TVP[Sar][NMeF] / II: TVP[Sar][NMeF]; ester I:1-I:C, II:1-II:C; linker I:N-II:N via Actinocin(9to1); configuration not given here) | -0.6% (inactive) | 6.05% (inactive) | -12.7% (inactive) | 2.15% (inactive) | -23.6% (inactive) | -27.4% (inactive)
COc1ccc2ccc3cccnc3c2n1 | 45.2% (inactive) | 22.1% (inactive) | 40.9% (inactive) | -2.35% (inactive) | 26.2% (inactive) | 2% (inactive)
CCCCn1c(=O)c2c(ncn2C)n(C)c1=O | 16.8% (inactive) | 16.6% (inactive) | 9.75% (inactive) | -9.25% (inactive) | -2.45% (inactive) | 6.2% (inactive)
CC(=O)Nc1ccc(F)c(F)c1 | 17.8% (inactive) | -16.7% (inactive) | 3.2% (inactive) | -3.95% (inactive) | -3.35% (inactive) | 30.8% (inactive)
S=C(N/N=C\c1ccc(Cl)cc1Cl)Nc1ccc2cn[nH]c2c1 | 20% (inactive) | 17.2% (inactive) | 28.2% (inactive) | -38% (inactive) | 2% (inactive) | 31.8% (inactive)
COc1cc(-c2cc(=O)c3c(OC)c(OC)c(OC)cc3o2)c(OC)c(OC)c1OC | 38% (inactive) | 10.6% (inactive) | 3.05% (inactive) | -12.9% (inactive) | -6.15% (inactive) | -36.8% (inactive)
CCCCNCCOC(=O)c1ccc(N)cc1 | 2.9% (inactive) | 2% (inactive) | 1.9% (inactive) | 16.4% (inactive) | 10.1% (inactive) | 12.1% (inactive)
CCN(CC)C1=Nc2ccccc2N(c2ccccc2)C(=S)C1 | 46.9% (inactive) | 25.5% (inactive) | 30.1% (inactive) | 13.9% (inactive) | 36.2% (inactive) | 51.2% (inactive)
COC(=O)c1cc2c3c(ccc2[nH]1)N(C(=O)c1cc2c4c(ccc2[nH]1)N(C(=O)c1cc2c5c(ccc2[nH]1)N(C(N)=O)CC5)CC4)CC3 | 18.8% (inactive) | 5.05% (inactive) | -2.05% (inactive) | 15.7% (inactive) | 29.8% (inactive) | 11.9% (inactive)
CS(=O)(=O)C(CCC(=O)c1ccc2ccccc2c1)C(=O)c1ccccc1 (centres undefined) | 3.1% (inactive) | -12.7% (inactive) | 5.3% (inactive) | 20.4% (inactive) | -2.4% (inactive) | -7.15% (inactive)
CC1C(=O)C2C1CS2(=O)=O (centres undefined) | -0.9% (inactive) | 0.65% (inactive) | 5% (inactive) | -59.1% (inactive) | 13% (inactive) | -5.45% (inactive)
CCCC1=NCCO1 | -10.9% (inactive) | -26.6% (inactive) | -6.65% (inactive) | 0.45% (inactive) | -6.95% (inactive) | -13.7% (inactive)
c1ccc(C23CCCCC2O3)cc1 (centres undefined) | 0.75% (inactive) | 2.95% (inactive) | 6.55% (inactive) | 5.95% (inactive) | 12.4% (inactive) | 4.85% (inactive)
